# Rows were chosen to be rich in hits. Some 12% of all compounds tested hit in one or more screens of this group.
# Gal4-VP16 FLuc: Gal4-VP16 reporter inhibition counter-screen; AID 2546; Potency, µM (series often up to 53.6 µM), without a hit: at the top dose activity, negative = inhibition, hits mostly inhibitors; 310,000 compounds, 3.5% hits; Drosophila S2 Gal4-VP16 UAS-luciferase, luminescence, 20 h;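 note: Gal4-VP16 expression switched on by copper sulfate through the metallothionein promoter; nearly all actives have a fitted effect of over 50% in size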
# ALDH1A1 inh: ALDH1A1 (human) enzyme inhibition. Potency, µM (series often up to 75.3 µM), for inactives: at the top dose activity, negative = inhibition, most hits filed as inhibitors. 220,000 compounds, 7.3% hits. Purified ALDH1A1, NADH fluorescence, propionaldehyde substrate. P00352; active = well fitted inhibition curve with a large enough effect, not every such curve was filed as active; inconclusive = small, poorly fitted or top-dose-only effect, or another doubt; inactive = no such curve, though single readings can be large or run the other way;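 note: plate controls were no enzyme wells and a reference inhibitor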
# RORg inh: ROR gamma (mouse) transcription inhibition | Potency, µM (top dose mostly 53.6 µM), inactives show at the top dose activity change, negative = inhibition, hits mostly inhibitors | Drosophila S2 Gal4-RORgamma UAS-luciferase reporter, 20 h | P51450 | 310,000 compounds, 5.4% hits | AID 2551; note: nearly all actives have a fitted effect of over 60% in size
#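 Schneider cells (Drosophila), stable Gal4 DBD–ROR gamma + UAS-luc; 1 hr cmpd preincubation; Cu2+ induction 700 uM final; 20 hr ambient; luminescence.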
# PLK1 PBD block: inhibitors of human PLK1 polo-box domain binding; AID 720504; Plk1 PBD binding of FITC phosphopeptide, fluorescence polarization; Potency, µM, for the others: max response, negative = inhibition, hits mostly inhibitors; 360,000 compounds, 2.8% hits; note: series mostly up to about 57 µM; nearly all actives have a fitted effect of over 65% in size
# Target sequence (P53350 whole entry, looked up, the tested form may be a part): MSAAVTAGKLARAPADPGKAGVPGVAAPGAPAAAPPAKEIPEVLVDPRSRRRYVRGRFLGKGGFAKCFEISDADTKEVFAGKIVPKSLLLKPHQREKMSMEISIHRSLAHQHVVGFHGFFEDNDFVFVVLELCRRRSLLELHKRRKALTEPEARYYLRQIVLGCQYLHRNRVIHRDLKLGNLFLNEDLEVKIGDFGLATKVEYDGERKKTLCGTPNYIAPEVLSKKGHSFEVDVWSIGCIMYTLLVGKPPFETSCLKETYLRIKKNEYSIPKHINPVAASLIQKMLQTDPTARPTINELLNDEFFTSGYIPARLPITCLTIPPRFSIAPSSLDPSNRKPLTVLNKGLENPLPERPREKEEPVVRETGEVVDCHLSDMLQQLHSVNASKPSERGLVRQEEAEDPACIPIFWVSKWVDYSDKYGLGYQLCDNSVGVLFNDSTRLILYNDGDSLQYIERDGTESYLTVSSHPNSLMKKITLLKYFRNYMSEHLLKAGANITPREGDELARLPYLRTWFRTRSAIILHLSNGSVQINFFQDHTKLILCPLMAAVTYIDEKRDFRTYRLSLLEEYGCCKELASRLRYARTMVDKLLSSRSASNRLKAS
# Sfp PPTase inh: inhibitors of Bacillus subtilis Sfp phosphopantetheinyl transferase | Q9F4F7 | 310,000 compounds, 3.5% hits | Potency, µM, inactives show largest response in the series, negative = inhibition, usual class: inhibitors | Biochemical Sfp PPTase activity, qHTS;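 note: the enzyme is Sfp with the accession as filed and its product quenches rhodamine fluorescence; 0% = enzyme reaction without inhibitor and -100% = no enzyme wells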
#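 Buffer: 50 mM Hepes-Na pH 7.6, 10 mM MgCl2, 0.01% Nonidet P-40, 0.01% BSA. Enzyme 15 nM, pre-exposed to compound 15 min; substrates then added and fluorescence change tracked over 30 min.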
# An asterisk follows results filed as active; ? = inconclusive; . = not tested or not shown; [ ] = remark or other dose. Unless noted, calls come from the whole dose curve; as a rule, active = well fitted curve in the direction sought with a large enough effect; inconclusive = small, poorly fitted or top-dose-only effect, or another doubt; inactive = no such curve, though single readings can be large; an effect the other way counts as inactive or inconclusive. Unless noted, % is set by controls: 0 for no effect and ±100 for the full control effect; potency is the fitted concentration of half-maximal effect.
SMILES,Gal4-VP16 FLuc,ALDH1A1 inh,RORg inh,PLK1 PBD block,Sfp PPTase inh
CC(=O)Nc1ccc(S(=O)(=O)NNC2=NS(=O)(=O)c3ccccc32)cc1,-24%,-14%,10µM*,-5%,-25%
O=C1NC(=O)/C(=C/c2cccc3ccccc23)S1,18%,.,?,27µM*,10%
O=C(CCNC(=O)c1ccc(Br)cc1)NCCCN1CCOCC1,.,.,.,-20%,.
COC(=O)Cc1[nH]n(-c2nc3ccccc3s2)c(=O)c1C(C)=Nc1ccc(C)cc1,-22%,5%,?,1%,56µM*
O=C(NCCN1CCCC1)c1ccc(Cc2nc3ccccc3[nH]2)cc1,.,9%,.,.,.
Cc1nnsc1S(=O)c1ccc(Cl)c(Cl)c1 (stereo unspecified),-29%,.,-39%,-18%,3%
Oc1ccc2ccccc2c1Cc1c(O)ccc2ccccc12,.,16%[13.5 µM],.,.,.
CCSC[C@H](NC(=O)[C@H](C)N)C(=O)N[C@@H](CC(=O)O)C(=O)N[C@H](C(=O)N[C@@H](C)C(=O)N[C@H](C(=O)N[C@@H](CSCC)C(=O)N[C@H](C(=O)N[C@H](C(=O)N[C@@H](Cc1cnc[nH]1)C(=O)N[C@@H](CCCNC(=N)N)C(=O)N[C@@H](CC(C)C)C(=O)N[C@@H](C)C(=O)NCC(=O)N[C@@H](CC(C)C)C(=O)N[C@@H](CC(C)C)C(=O)N[C@@H](CO)C(=O)N[C@@H](CCCNC(=N)N)C(=O)N[C@@H](CO)C(=O)NCC(=O)NCC(=O)N[C@H](C(=O)N[C@H](C(=O)N[C@@H](CCCCN)C(=O)N[C@@H](CC(N)=O)C(=O)N[C@@H](CC(N)=O)C(=O)N[C@@H](Cc1ccccc1)C(=O)N[C@H](C(=O)N1CCC[C@H]1C(=O)N[C@H](C(=O)N[C@@H](CC(N)=O)C(=O)N[C@H](C(=O)NCC(=O)N[C@@H](CO)C(=O)N[C@@H](CCCCN)C(=O)N[C@@H](C)C(=O)N[C@@H](Cc1ccccc1)C(N)=O)C(C)C)[C@@H](C)O)C(C)C)C(C)C)C(C)C)[C@@H](C)O)C(C)C)[C@@H](C)O)[C@@H](C)O,-1%,.,-2%,.,7%
CCCCC/C=C\C/C=C\C/C=C\C/C=C\CCCC(=O)O[C@@H](CO)COC(=O)CCCCCCCCCCCCCCCCC,-4%,-2%,1%,.,17%
CNc1ncncc1-c1ccccc1CN(C)C,2%,?,2%,.,7%
COc1cccc2cc(C(=O)C3=C(O)C(=O)N(Cc4ccco4)C3c3cccnc3)oc12 (stereo unspecified),-1%,5.6µM*,0%,-19%,?
COc1ccc(/C=C(/NC(=O)c2ccco2)C(=O)N2CCCC2=O)cc1,-1%,1%,19%,-17%,27%
Cc1ccc(/C=N/Nc2nc(C)cc(C)n2)cc1,1%,.,10µM*,-12%,79µM*
Cc1ccc(S(=O)(=O)CCNC(=O)Cc2ccccc2)cc1,-1%,4%,15%,9.5µM*,22%
Cc1ccc(NC2c3ncccc3C(=O)N2c2ccccc2C)cc1C (stereo unspecified),12%,?,14%,6.7µM*,45µM*
COc1cccc(C(=O)N2CCN(Cc3cn[nH]c3-c3ccc(F)cc3F)CC2)c1,3%,?,28%,30µM*,14%
CCCCn1c(SC(C)C(=O)NCC2CCCO2)nc2cc(C(=O)OC)ccc2c1=O (stereo unspecified),.,.,.,-11%,.
COC(=O)[C@@H](Cc1c[nH]c2ccccc12)NCc1cccc(B(O)O)c1,.,.,.,-8%,.
O=C1CSc2cc(Cl)ccc2N1,.,.,.,11µM*,.
CC(C)(C)NCC(=O)c1c[nH]c2ccccc12,-3%,18µM*,1%,3%,-1%
Cc1cccc(NC(=O)c2nc(-c3ccccc3)n(-c3ccccc3)n2)c1C,-4%,32µM*,18%,-2%,-10%
O=C1NCCCc2c1oc1ccc(O)cc21,?,8.9µM*,20%,-6%,-10%
Cc1noc(C(F)(F)F)c1C(=O)NNC(=O)c1cccc(C(F)(F)F)c1,2%,.,0%,-3%,3%
Cc1ccc(SC[C@H](Cc2ccccc2)N2CCN(CC(C)C)CCC2=O)cc1,3%,.,8%,-9%,0%
O=C(N/N=C/c1ccc([N+](=O)[O-])s1)C(O)c1ccccc1 (stereo unspecified),?,-5%,18%,-9%,?
SMILES,Gal4-VP16 FLuc,ALDH1A1 inh,RORg inh,PLK1 PBD block,Sfp PPTase inh
N#Cc1c(Cl)nsc1NN,-4%,22µM*,?,30µM*,40µM*
CC(C)CC(=O)NC(NC(=S)Nc1sc2c(c1C#N)CCCC2)C(Cl)(Cl)Cl (stereo unspecified),?,3.5µM*,10µM*,-23%,-3%
Cc1ccc(CN2C(=O)c3ccccc3C2c2nnnn2C(C)C)cc1 (stereo unspecified),.,.,.,-3%,.
CCN(CC)S(=O)(=O)c1ccc(N2CCOCC2)c(NS(=O)(=O)c2ccc(C)cc2)c1,-22%,2.2µM*,-2%,-14%,-13%
CC1=C(C(=O)OCc2ccccc2)C(c2ccc3ccccc3c2)NC(=O)N1CCCC(=O)O (stereo unspecified),-4%,.,11µM*,-1%,0%
CC(C)COc1ccc(C(=O)CCN2CCCCC2)cc1,11µM*,0.1µM*,7.1µM*,21µM*,-22%
Cc1cc(NS(=O)(=O)c2ccc(NC(=O)COc3ccc(Br)cc3)cc2)nc(C)n1,-9%,.,0%,2.7µM*,4%
Cc1cc(-c2n[nH]c(=S)n2-c2ccccc2C)cs1,6.3µM*,?,2.8µM*,-2%,?
Cc1cc2oc(=O)cc(Cn3ncc(Cl)c(Cl)c3=O)c2cc1Cl,?,0.079µM*,-23%,-27%,-7%
CCN1CCN(c2cc(C)c3cc(NC(=S)N4CCN(c5ccccc5)CC4)ccc3n2)CC1,-9%[10 µM],?,?,3%,14%
O=C(Nc1cccc(C(F)(F)F)c1)c1ccc2sc([C@H]3C[C@H](O)[C@@H](CO)O3)nc2c1,.,.,.,-9%,.
